About 5,700 (36%) of roughly 16,000 compounds were called active. Another 24% or so got no clear call; they are omitted. Some of the results follow. Unmarked numbers belong to inactive results. Calls come from the whole dose curve; as a rule, active = well fitted curve in the direction sought with a large enough effect; inconclusive = small, poorly fitted or top-dose-only effect, or effect the other way; inactive = no such curve, though single readings can be large or run the other way.
% is set by controls: 0 for no effect and ±100 for the full control effect.

Cytochrome P450 1A2 (Homo sapiens), sequence (P05177 whole entry, looked up): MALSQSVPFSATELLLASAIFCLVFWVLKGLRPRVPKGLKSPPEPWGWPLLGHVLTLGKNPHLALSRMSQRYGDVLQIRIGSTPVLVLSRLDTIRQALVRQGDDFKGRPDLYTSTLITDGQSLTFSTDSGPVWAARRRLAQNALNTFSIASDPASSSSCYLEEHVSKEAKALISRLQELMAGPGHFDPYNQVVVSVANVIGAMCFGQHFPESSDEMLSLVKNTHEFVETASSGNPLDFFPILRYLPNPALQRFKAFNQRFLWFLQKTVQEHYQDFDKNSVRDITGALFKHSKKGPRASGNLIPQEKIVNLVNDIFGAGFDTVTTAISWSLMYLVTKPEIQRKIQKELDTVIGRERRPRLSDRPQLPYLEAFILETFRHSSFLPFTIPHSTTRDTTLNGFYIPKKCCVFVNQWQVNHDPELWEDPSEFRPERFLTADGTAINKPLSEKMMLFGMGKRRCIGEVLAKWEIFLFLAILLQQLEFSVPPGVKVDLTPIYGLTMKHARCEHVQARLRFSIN

This experiment has as its target Cytochrome P450 1A2 (Homo sapiens) (UniProt P05177). The experiment is described as follows: Cytochrome panel assay with activity outcomes. Particulars: recombinant CYP, pro-luciferin dealkylation, luminescence, p450-cyp1a2; series mostly up to 57.1 µM; activity, negative = inhibition: at the top concentration.
Consider `COc1ccc(/C(O)=C2/C(=O)C(=O)N(Cc3cccnc3)C2c2ccco2)cc1OC` (configuration not stated), for which the “activity, negative = inhibition” value is 5.59%. `COc1ccc(COC(=O)N/N=C2/C[C@@H](O)[C@@H](O)[C@@H]3[C@@H]4C(=O)N(c5cccc(Oc6ccccc6)c5)C(=O)[C@H]4CC[C@@H]23)cc1`: the activity, negative = inhibition is -36.2% [at 11.4 µM]. Take `O=C(Nc1ccccc1Cl)c1ccccc1Cl`: the AC50 was 1.78 µM (active). Consider `CNc1ncnc2ccc(-c3cccc(OC)c3)cc12`, for which the AC50 was 0.501 µM (active). In the case of `CC(=O)N1CCC[C@@]2(CCN(Cc3nccs3)C2)C1`, the “activity, negative = inhibition” value was -9.06%. Turning to `Fc1ccc2nc3[nH]c4ccccc4c3nc2c1`, the AC50 was 1 µM (active). `COc1ccccc1NC(=O)N1CCC(c2nnc(SCC(N)=O)n2C)CC1`: the “activity, negative = inhibition” value is 2.54%. Still for that read-out and setting: the value for `CCOc1ccc(N(C(=O)/C=C/C(=O)Nc2cc(C)on2)C(C(=O)NC2CCCC2)c2ccccc2C)cc1` (configuration not stated) was -14.5%. Turning to `Cc1nc2c(C(=O)NCc3ccc4c(c3)OCO4)c[nH]n2c(=O)c1Cc1ccccc1F`, the AC50 was 12.6 µM (active).

For the compound `O=S(=O)(N/N=C\c1cn(-c2ccccc2)nc1-c1ccccc1)c1ccccc1`, the AC50 was 3.55 µM (active).

Regarding `COc1ccc(C(=O)N2CCC3(CCN(Cc4cc(C(F)(F)F)cc(C(F)(F)F)c4)CC3)CC2)cc1`, the “activity, negative = inhibition” value is -5.69%. For `Fc1ccccc1NC(=S)NCCc1ccccc1`, the AC50 was 5.62 µM (active). Turning to `Cc1cccc(CN2CCN(CC(=O)O)C2=O)c1`, the “activity, negative = inhibition” value was 9.94%. For `Nc1ccc(N=Nc2ccc(-c3ccc(O)cc3)cc2)c2ccc(S(=O)(=O)O)cc12`, the activity, negative = inhibition was -17.8% [at 2.29 µM]. Still for that read-out and setting: the value for `CC(=O)Nc1ccc(NC(=O)c2ccccc2CC[N+](=O)[O-])cc1` was -12.1%.

In the case of `CNCCCCCCCCSc1nc(C(C)C)ccc1C(=O)c1cccs1`, the AC50 is 31.6 µM (active). On the same count and under the same terms, in the case of `O=C1c2ccccc2CC[C@H]1CNCCc1ccc(O)cc1` it was 20 µM (active). In the case of `COc1ccc(NC(=O)c2cc(-c3ccccc3Cl)no2)cc1`, the AC50 was 2.24 µM (active). Regarding `CN(c1ccc(C(=O)NCc2ccccn2)cc1)S(C)(=O)=O`, the “activity, negative = inhibition” value was 10.6%. Turning to `CC(C)CN1CCCC2(CCN(C(=O)c3csnn3)CC2)C1`, the “activity, negative = inhibition” value is -9.16%. On the same count and under the same terms, in the case of `CC(=O)O[C@]1(C)N=NC2(CCCCC2)O1` it was -9.6% [at 11.4 µM]; in that of `CCN1CCCC1CNC(=O)C1c2cc(OC)c(OC)cc2C(=O)N(C)C1c1cccnc1` (configuration not stated), -18.2%. With `Cc1cccc(CNc2cc(-c3ccc(N(C)C)cc3)ncn2)c1`, the AC50 was 1 µM (active).

In the case of `O=C(O)c1c[nH]c2cc(OCc3ccccc3)ccc2c1=O`, the “activity, negative = inhibition” value is -19.1% [at 11.4 µM]. What is called AC50 is the concentration giving half of the maximal activity seen. As for `CC(=O)Nc1nnc(CCN2CCCCC2)s1`, the “activity, negative = inhibition” value is 25.3%.

On to `COc1cc(/C=N/O)cc(Br)c1OCc1cccc(Cl)c1`, for which the AC50 was 0.631 µM (active). Regarding `O=C(CSc1nc2ccccc2c2ccccc12)c1ccccc1`, the AC50 is 0.251 µM (active). Regarding `CCCNS(=O)(=O)c1ccc(OCC(=O)OC)cc1`, the “activity, negative = inhibition” value was -14.8%. On to `O=c1[nH][nH]c(C(F)(F)F)c1C=Nc1ccccc1Cl`, for which the AC50 was 14.1 µM (active). `CNc1nc(-c2ccc(N(C)C)cc2)nc2ccccc12`: the AC50 was 0.2 µM (active). Take `Cc1cc(=O)oc(C)c1C(=O)NCc1ccccn1`: the AC50 was 12.6 µM (active).

Turning to `Cc1ccc(-c2nn(-c3ccccc3)cc2/C=N/NS(=O)(=O)c2ccccc2)cc1`, the AC50 was 4.47 µM (active). Turning to `O=S(=O)(O)c1ccc(N=Nc2ccccc2)cc1`, the activity, negative = inhibition was -5.18% [at 11.4 µM]. With `CC(=O)NCCNc1nc(-c2ccccc2C)nc2ccccc12`, the AC50 was 6.31 µM (active). The same measure, in the same setting: the value for `COc1ccc(-c2cc(C(F)(F)F)nc(N3CCOCC3)n2)cc1OC` was 0.501 µM (active). For the compound `CCOc1ccc(/C(O)=C2/C(=O)C(=O)N(CCCn3ccnc3)C2c2cccs2)cc1Cl` (configuration not stated), the AC50 is 15.8 µM (active). On the same count and under the same terms, the value for `COc1ccc(C2=Nc3cccc4cccc(c34)N2)cc1` was 0.631 µM (active). On to `CCOC(=O)c1c(NC(=O)c2ccc(N3CCOCC3)c([N+](=O)[O-])c2)sc(C)c1C`, for which the “activity, negative = inhibition” value was 2.45%. On to `C/C(CC/C(C)=N/O)=N/O`, for which the “activity, negative = inhibition” value is -12.6% [at 2.29 µM]. With `O=C(COC(=O)COc1ccccc1)Nc1ccc(OC(F)(F)F)cc1`, the AC50 was 20 µM (active). Consider `COC(=O)[C@@]1(Cc2ccc(F)cc2)[C@H]2c3cc(C(=O)N(C)C)n(Cc4ccc(C)o4)c3C[C@H]2CN1C(=O)c1ccccc1`, for which the “activity, negative = inhibition” value is -12.5%. Regarding `CCN1C(=O)[C@H]2[C@H]3[C@H](O)[C@H](O)C/C(=N/OCC(C)C)[C@H]3CC[C@@H]2C1=O`, the activity, negative = inhibition was -1.29% [at 11.4 µM]. Consider `O=C(NNC(=S)Nc1ccccc1)c1ccco1`, for which the “activity, negative = inhibition” value is 0.324%.

Take `COC(=O)c1c(C)oc2ccc(N(C(=O)c3ccncc3)S(=O)(=O)c3ccccc3)cc12`: the AC50 is 11.2 µM (active). For the compound `CC(=O)NCCn1c(SCC(=O)NCc2ccco2)nc2ccccc2c1=O`, the “activity, negative = inhibition” value was -20.4%.

Turning to `Cc1ccccc1Oc1ncnc2sccc12`, the AC50 was 12.6 µM (active). With `Cc1c(N2C(=O)CS/C2=N\N=C\c2ccc(Cl)cc2)c(=O)n(-c2ccccc2)n1C`, the “activity, negative = inhibition” value was -14.7%.
